# Measured values reported in PubChem BioAssay (NCI).
# Compounds without any hit were thinned out: in the full panel of roughly 83,000, 20% have a hit.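 Testing used 96-well plates and a 48-hour single-concentration exposure. Example: -40 means 40% of the starting cells died.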 Active and inactive are the calls of the source. The calls were made as follows: active = growth percent below 10; inactive = the rest.
# Tested on: UO-31 renal
# Assay: NCI-60 one-dose screen, 48 h (100 = growth as untreated, 0 = no growth, -100 = all killed)
# Settings: 10 µM
row,Compound,growth
1,CCOS(=O)(=O)c1c(C(C)C)cc(C(C)C)cc1C(C)C,92.2% (inactive)
2,CC(C)CCN(CCC(C)C)CC(=O)Nc1ccc(S(=O)(=O)c2ccc(NC(=O)CN(CCC(C)C)CCC(C)C)cc2)cc1,63.3% (inactive)
3,O=C(N/N=C/c1cc([N+](=O)[O-])ccc1O)c1cccc2ccccc12,19.1% (inactive)
4,COc1cc(Cc2cc(-c3ccccc3)n[nH]c2=O)cc(OC)c1OC,58.3% (inactive)
5,C1CN(CC2CCC(CN3CCOCC3)O2)CCO1 (stereo unspecified),93.6% (inactive)
6,Cc1cc(=O)n2nnc3cc(Cl)c(Cl)cc3n12,81.3% (inactive)
7,CC(=O)N[C@H](C(=O)N[C@@H](CCCNC(=N)N)C(=O)N[C@@H](CCCCN)C(=O)N[C@@H](CCCNC(=N)N)C(=O)N[C@]1(C)CCCCCC/C=C\CCC[C@@](C)(C(=O)N[C@@H](CCCNC(=N)N)C(=O)N[C@@H](CCC(=O)O)C(=O)N[C@@H](CC(C)C)C(=O)N[C@H](C(=O)N[C@@H](CCC(=O)O)C(N)=O)C(C)C)NC(=O)[C@H](CCC(N)=O)NC(=O)[C@H](CC(C)C)NC(=O)[C@H](CC(C)C)NC(=O)[C@H](CCCNC(=N)N)NC(=O)[C@H](CCCNC(=N)N)NC(=O)[C@H](CC(C)C)NC1=O)C(C)C,50.1% (inactive)
8,Cc1ccc(/C=C2/C(=O)N(C)c3ccc(S(=O)(=O)Nc4ccc(C(C)(C)C)cc4)cc32)s1,73.4% (inactive)
9,CC(=O)[C@H]1CC[C@]2(C)[C@@H]1CC[C@@H]1[C@@]3(C)CC(CCC#N)(CCC#N)C(=O)C(C)(C)[C@@H]3CC[C@]12C,82% (inactive)
10,O=C(CCn1cnc2c(cc(-c3ccccc3)n2-c2ccccc2)c1=O)Nc1ccc(F)cc1,75% (inactive)
11,Cc1c(Cl)cccc1NC(=O)CN1CCOCC1,83.8% (inactive)
12,CC(C)(C)OC(=O)CN1CCc2c(sc3ncnc(N/N=C/c4cccc5ccccc45)c23)C1,3.34% (active)
13,CCn1c(SCc2ccc(C)cc2)nnc1-c1nn(-c2ccc(Cl)cc2Cl)c(-c2ccc(Cl)cc2)c1C,9.59% (active)
14,O=C(Nc1nc(-c2ccccc2)nc2c1sc(=S)n2-c1ccccc1)C(F)(F)F,81.2% (inactive)
15,Cc1c[nH]c(=O)n(Cc2nnc(CCC(=O)c3nc4ccccc4[nH]3)o2)c1=O,44.2% (inactive)
16,CCCCN(CCCC)C(=O)[C@H](CC)[C@@H]1CC[C@@H](C)[C@@H]([C@H](C)[C@@H](O)[C@@H](C)C(=O)[C@H](CC)C2O[C@]3(C=CC(=O)[C@]4(CC[C@@](C)([C@H]5CC[C@](O)(CC)[C@H](C)O5)O4)O3)[C@H](C)C[C@@H]2C)O1 (stereo partly specified),13.4% (inactive)

row,Compound,growth
1,CCN(CC)CCOc1cccc2c1C(=O)c1ccccc1C2=O,62.2% (inactive)
2,COc1cc(OC)c2c(=O)c(O)c(-c3ccccc3)oc2c1,53.8% (inactive)
3,COc1ccc(-c2cc(-c3ccccc3)nc(SCCCC(=O)NO)n2)cc1,-52% (active)
4,COc1cc(-c2nn(-c3ccc(NC(=O)NCCNS(=O)(=O)c4ccc(F)cc4)cc3)cc2-c2ccncc2)ccc1Cl,31.5% (inactive)
5,Cc1[nH]c2ccccc2c1/C=N/Nc1ncnc2sc3c(c12)CCN(CC(=O)OC(C)(C)C)C3,65.5% (inactive)
6,O=C1CSC(=S)N1/N=C/c1ccc(Cl)s1,79.3% (inactive)
7,O=C(CC(CC(=O)c1ccccc1)c1ccccc1O)c1ccccc1,78.4% (inactive)
8,CCOC(=O)c1cc(C(=O)c2cc(OC)cc(OC)c2)n2nc(C)ccc12,44.9% (inactive)
9,CCCc1cn(CC(=O)Nc2nc3ccccc3s2)nn1,65.9% (inactive)
10,CC(CN(C)C)Oc1ccc(OC(C)CN(C)C)c2c1C(=O)c1ccccc1C2=O (stereo unspecified),63.5% (inactive)
11,COc1cc(-c2nn(-c3cccc(NC(=O)NCCNC(=O)c4cccc(C(F)(F)F)c4)c3)cc2-c2ccncc2)ccc1Cl,62.1% (inactive)
12,Cc1ccc(NCCNCC(C)(C)O)c2c(=O)c3ccc(Cl)cc3sc12,41.2% (inactive)
13,CNS(=O)(=O)Oc1ccc(-c2sc3cc(OS(=O)(=O)NC)ccc3c2C(=O)c2ccc(OCCN3CCCCC3)cc2)cc1,50.9% (inactive)
14,CN(C)CCOc1ccccc1NC1=C(Cl)C(=O)C(Nc2ccccc2OCCN(C)C)=C(Cl)C1=O,38.4% (inactive)
15,COc1cc(-c2nn(-c3cccc(NC(=O)CCNc4ccc(N5CCOCC5)cc4)c3)cc2-c2ccncc2)ccc1Cl,27.3% (inactive)
